{"source": "PubChem BioAssay (Tox21)", "note": "Inconclusive results are not listed. Entries that show only a call come without a potency. Activity calls are given as the source filed them. Calls come from the whole dose curve; as a rule, active = well fitted inhibition curve with a large enough effect in the repeat runs; inconclusive = weak or mixed curves; inactive = no such curve, though single readings can be large or run the other way. Potency is the fitted concentration of half-maximal effect."}
{"biological_target": "Cytochrome P450 3A4 (Homo sapiens) (UniProt P08684)", "sequence (P08684 whole entry, looked up)": "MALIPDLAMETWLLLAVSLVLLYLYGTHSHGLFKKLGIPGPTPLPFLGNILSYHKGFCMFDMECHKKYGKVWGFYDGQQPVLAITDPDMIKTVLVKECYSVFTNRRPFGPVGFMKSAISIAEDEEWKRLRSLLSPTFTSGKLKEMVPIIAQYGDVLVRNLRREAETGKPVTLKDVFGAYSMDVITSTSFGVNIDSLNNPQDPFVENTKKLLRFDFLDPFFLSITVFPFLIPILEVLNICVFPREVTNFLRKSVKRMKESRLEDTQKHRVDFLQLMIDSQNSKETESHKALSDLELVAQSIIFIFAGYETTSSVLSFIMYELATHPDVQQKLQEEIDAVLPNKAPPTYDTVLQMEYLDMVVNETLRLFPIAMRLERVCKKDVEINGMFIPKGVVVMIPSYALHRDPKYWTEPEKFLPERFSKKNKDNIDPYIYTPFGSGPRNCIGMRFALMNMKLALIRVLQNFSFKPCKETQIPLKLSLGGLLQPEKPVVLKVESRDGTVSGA", "assay": "Cytochrome P450 Family 3 Subfamily A Member 4 (CYP3A4) small molecule antagonists: luciferase reporter qHTS assay (AID 1671201); note: nearly all actives have a fitted effect of over 50% in size", "conditions": "P450-Glo CYP3A4 enzyme, luciferin luminescence, 1 h; series mostly up to 115 µM", "in_short": "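Proluciferin-to-luciferin conversion by CYP3A4, NADPH-regenerated, 1 h RT; luminescence read as RLU. Ketoconazole as control.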"}
{"compound": "O=S(=O)(c1ccc(OCc2ccccc2)cc1)c1ccccc1O", "Potency": "inactive"}
{"compound": "Cn1c(=O)[nH]c2ncn(C)c2c1=O", "Potency": "inactive"}
{"compound": "Cc1ccc(N=Nc2c(O)ccc3ccccc23)c(C)c1", "Potency": "inactive"}
{"compound": "COCCC(=O)OC", "Potency": "inactive"}
{"compound": "C=Cc1ccncc1", "Potency": "inactive"}
{"compound": "Oc1ccc(C2(c3ccc(O)c(C4CCCCC4)c3)CCCCC2)cc1C1CCCCC1", "Potency": "14.2 µM (active)"}
{"compound": "[Cl][Sc]([Cl])[Cl]", "Potency": "inactive"}
{"compound": "N#CCCOCCC#N", "Potency": "inactive"}
{"compound": "O=C1OC(=O)c2cc(-c3ccc4c(c3)C(=O)OC4=O)ccc21", "Potency": "inactive"}
{"compound": "CCCCC/C=C\\C=C\\C(=O)OCC", "Potency": "16.6 µM (active)"}
{"compound": "C/C(=N\\[Si](C)(C)C)O[Si](C)(C)C", "Potency": "inactive"}
{"compound": "NCc1cccc(C2CCN(C(=O)c3ccc(C#Cc4ccccc4F)o3)CC2)c1", "Potency": "5.64 µM (active)"}
{"compound": "NCc1ccco1", "Potency": "inactive"}
{"compound": "CC/C=C(\\C)C=O", "Potency": "inactive"}
{"compound": "CCN(CC)c1ccc(C=O)cc1", "Potency": "inactive"}
{"compound": "Nc1ccc(Oc2cccc(Oc3ccc(N)cc3)c2)cc1", "Potency": "6.33 µM (active)"}
{"compound": "CCC1(C)C(=O)N(Cl)C(=O)N1Cl", "note": "(configuration not stated)", "Potency": "inactive"}
{"compound": "O=C1CCC(=O)N1", "Potency": "inactive"}
{"compound": "Cc1ccc2sc3cccc(C)c3c2c1", "Potency": "inactive"}
{"compound": "O=C1OC(O)C(C(Cl)Cl)=C1Cl", "note": "(configuration not stated)", "Potency": "inactive"}
{"compound": "CC(C=O)c1ccccc1", "note": "(configuration not stated)", "Potency": "inactive"}
{"compound": "S=C1NC=NC2N=CNC12", "note": "(configuration not stated)", "Potency": "inactive"}
{"compound": "CCN(CC)c1ccc(C=O)c(O)c1", "Potency": "inactive"}
{"compound": "Cc1cccc2c1ccc1ccccc12", "Potency": "inactive"}
{"compound": "CC(=O)CC(N)=O", "Potency": "inactive"}
{"compound": "CCCCCCCCCC[N+](C)(CCCCCCCCCC)CCC[Si](OC)(OC)OC", "Potency": "28.3 µM (active)"}
{"compound": "Cc1cc(C)c(O)c(C(C)(C)C)c1", "Potency": "inactive"}
